Measurements as given in paper PMC6792352, “Limited Chemical Structural Diversity Found to Modulate Thyroid Hormone Receptor in the Tox21 Chemical Library” (Environmental Health Perspectives, 2019).
Where a name gives a salt, the structure may show the parent alone.

What follows are compounds tested on thyroid hormone receptor (endogenous TRα and TRβ). Settings: read-out: Average AC50 (uM) GH3-TRE-Antag, antagonist mode, 1 nM T3, no GH3 cytotoxicity hit.
Parameters: species or system GH3-TRE-Luc (rat pituitary); GH3-TRE-Luc luciferase reporter, antagonist mode against 1 nM T3, loss of signal, qHTS

SMILES	AC50 [µM]
Cn1cnc2c(F)c(Nc3ccc(Br)cc3Cl)c(C(=O)NOCCO)cc21 [Selumetinib]	12.5
Cc1ccc(S(=O)(=O)NC2CCCCC2)cc1 [N-Cyclohexyl-4-methylbenzenesulfonamide]	> 90
Cn1cnc([N+](=O)[O-])c1Sc1ncnc2[nH]cnc12 [Azathioprine]	> 50
O=C(COc1ccc(Cl)cc1)OCCNC12CC3CC(CC(C3)C1)C2 [Adafenoxate]	26
CC(C)c1cccc(C(C)C)c1N1C(=O)c2ccc(O)cc2C1=O [5HPP-33]	5.01
Cc1cccc(Oc2ccccc2)c1 [1-Methyl-3-phenoxybenzene]	82.5
C[C@H](CN1CCCC1)C(=O)c1ccc(C(F)(F)F)cc1 [Lanperisone hydrochloride]	31.4
O=C(O)C1(C(=O)Nc2ccc(Cl)cc2Cl)CC1 [Cyclanilide]	64.4
CC(C(=O)O)c1ccc(-c2ccccc2)c(F)c1 (stereo not shown) [Flurbiprofen]	> 20
CCCCCCCC(=O)Oc1c(Br)cc(C#N)cc1Br [Bromoxynil octanoate]	74
c1ccc(C2(c3ccccc3)CC2C2=NCCN2)cc1 (stereo not shown) [Cifenline succinate]	35.8
c1ccc(Nc2ccccc2)cc1 [Diphenylamine]	83.1
CCCCCOC(=O)COc1cc(N2C(=O)C3=C(CCCC3)C2=O)c(F)cc1Cl [Flumiclorac-pentyl]	52.5
CCN(CCCCOC(=O)c1ccc(OC)c(OC)c1)C(C)Cc1ccc(OC)cc1 (stereo not shown) [Mebeverine hydrochloride]	13.7
COCCCOc1ccnc(C[S+]([O-])c2nc3ccccc3[nH]2)c1C (stereo not shown) [Rabeprazole sodium]	51.1
O=c1c(-c2ccc(O)cc2)coc2cc(O)ccc12 [Daidzein]	87.6
Oc1ccc(-c2ccc(O)cc2)cc1 [4,4'-Biphenyldiol]	34.2
Oc1ccc2c(c1)-c1ccccc1C2 [3-Hydroxyfluorene]	91.5
CC1(C)S[C@@H]2[C@H](NC(=O)[C@H](N)c3ccccc3)C(=O)N2[C@H]1C(=O)OC1OC(=O)c2ccccc21 (stereo partly shown) [Talampicillin hydrochloride]	> 20
CCN(CCCc1ccccc1)CCCc1ccccc1 [Alverine citrate]	10.8

SMILES	AC50 [µM]
CNCc1ccc(NC(=O)c2c[nH]c3c2C(=O)CCC3)cc1 [CP-409092]	84.3
C#C[C@]1(O)CC[C@H]2[C@@H]3CCC4=C(CCC(=O)C4)[C@H]3CC[C@@]21C [Norethynodrel]	16.4
N[C@H](C(=O)O)[C@H](O)c1ccc(O)c(O)c1 [Droxidopa]	29.5
Clc1cc(C(Cl)(Cl)Cl)cnc1Cl [2,3-Dichloro-5-(trichloromethyl)pyridine]	40.5
CCCCOCCOC(=O)c1ccccc1C(=O)OCCOCCCC [Bis(2-butoxyethyl) phthalate]	67.1
CC(C)(C)c1cccc(C(C)(C)C)c1O [2,6-Di-tert-butylphenol]	25.4
COc1ccc(C(=O)c2ccc(O)cc2)c(OC)c1 [(2,4-dimethoxyphenyl)(4-hydroxyphenyl)methanone]	54.9
CON(C)C(=O)Nc1ccc(Cl)c(Cl)c1 [Linuron]	61.4
CCOC(CN1CCN(CC(C)C(=O)c2ccccc2)CC1)c1ccccc1 (stereo not shown) [Eprazinone dihydrochloride]	32.1
CC1(C)[C@H](C=C(Cl)Cl)[C@H]1C(=O)O[C@H](C#N)c1cccc(Oc2ccccc2)c1 [Cypermethrin]	> 50
COc1ccc(-c2cc(=S)ss2)cc1 [Anethole trithione]	> 50
CCCCNc1ccc(C(=O)OCCN(CC)CC)cc1 [Depolipon]	21
CCC[C@@]1(CCc2ccccc2)CC(O)=C([C@H](CC)c2cccc(NS(=O)(=O)c3ccc(C(F)(F)F)cn3)c2)C(=O)O1 [Tipranavir]	36.8
CCCC[C@H](CC)COC(=O)/C=C/c1ccc(OC)cc1 [Octinoxate]	> 50
NC(N)=NCc1cccc(I)c1 [3-Iodobenzylguanidine hemisulfate]	16.3
CCCCCCOc1ccc(N)cc1 [4-Hexyloxyaniline]	59.8
CCN(C(=O)N(CC)c1ccccc1)c1ccccc1 [N,N'-Diethylcarbanilide]	45.9
CC1(C)[C@H](C(=O)O[C@H](C#N)c2cccc(Oc3ccccc3)c2)[C@@H]1C=C(Br)Br [Deltamethrin]	76.3
CN(C)c1ccc(O)c2c1C[C@H]1C[C@H]3[C@H](N(C)C)C(O)=C(C(N)=O)C(=O)[C@@]3(O)C(O)=C1C2=O [Minocycline hydrochloride]	44.9
CC[C@H](C)[C@@H](C(=O)O)n1sc2ccccc2c1=O [(2S,3S)-3-Methyl-2-(3-oxo-1,2-benzothiazol-2(3H)-yl)pentanoic acid]	> 90
